Assay outcomes as filed in PubChem.
Sampled rows, rich in hits. Any-hit rate of the full collection: about 11%.
ALDH1A1 inh = inhibitors of human aldehyde dehydrogenase 1A1; Purified ALDH1A1, NADH fluorescence, propionaldehyde substrate; P00352; actives 7.3% (n = 220,000); Potency, µM (titrated, usually from 75.3 µM), for inactives: at the highest dose activity, negative = inhibition, usual class: inhibitors; AID 1030; active = well fitted inhibition curve with a large enough effect, not every such curve was filed as active; inconclusive = small, poorly fitted or top-dose-only effect, or another doubt; inactive = no such curve, though single readings can be large or run the other way;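 also: potency is read from the fitted curve at half-maximal effect; plate controls were no enzyme wells and a reference inhibitor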
PNC inhibitor = perinucleolar compartment assembly inhibition; PC3M PTB-GFP, PNC prevalence imaging, 16 h; stronger effect = lower value; activity change (PNC), negative = inhibition, % at 10 µM; actives 3.1% (n = 140,000); AID 2417;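 active = readout at or below -70, meaning at least 70% loss of cells showing the perinucleolar compartment, a nuclear body marking cancer cells; inconclusive = readout between -30 and a set limit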;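 also: plate controls were DMSO wells for no effect and camptothecin positive control wells for full effect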
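Compounds are pinned in duplicate onto adhered PC3M cells stably expressing GFP-tagged PTB and incubated 16 h at 37 C. Cells are then fixed, nuclei stained with Hoechst, and PNC-positive cells counted.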
HPGD inh = inhibitors of human 15-hydroxyprostaglandin dehydrogenase (HPGD) | P15428 | purified HPGD, NADH fluorescence kinetic, PGE2 substrate | Potency, µM, inactives show at the top dose activity change, negative = inhibition, hits mostly inhibitors | actives 4.3% (n = 150,000); active = well fitted inhibition curve with a large enough effect, not every such curve was filed as active; inconclusive = small, poorly fitted or top-dose-only effect, or another doubt; inactive = no such curve, though single readings can be large or run the other way; also: potency is read from the fitted curve at half-maximal effect
Target sequence (P15428 whole entry, looked up): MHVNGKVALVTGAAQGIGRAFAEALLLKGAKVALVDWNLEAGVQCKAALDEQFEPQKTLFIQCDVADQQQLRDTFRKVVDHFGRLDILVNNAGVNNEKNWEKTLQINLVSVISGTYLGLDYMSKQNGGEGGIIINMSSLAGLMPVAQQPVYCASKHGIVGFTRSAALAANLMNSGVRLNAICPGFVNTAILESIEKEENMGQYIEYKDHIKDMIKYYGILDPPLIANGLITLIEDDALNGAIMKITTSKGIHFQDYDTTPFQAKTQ
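20 nM HPGD preincubated 15 min at room temperature with compound in 50 mM Tris-HCl pH 8, 0.01% Tween 20. Started with 1 mM NAD+ and 30 uM prostaglandin E2; NADH fluorescence (360/450 nm) read 5 times over 30-s intervals, last minus first.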
IMPase Li cell = IMPase inhibition in cells with lithium potentiation. actives 0.35% (n = 210,000). CHO-M1 cells, IP1 TR-FRET (IP-One), carbachol + lithium. Potency, µM (series often up to 59.4 µM), for inactives: top-dose activity, negative = IMPase inhibition, hits mostly inhibitors;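 also: IP1 builds up when IMPase is blocked and the TR-FRET signal falls; potency is read from the fitted curve at half-maximal effect; plate controls were basal vehicle for no effect and high inhibitor control for full effect; nearly all actives have a fitted effect of over 50% in size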
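CHO cells stably expressing M1 receptor (2000/well) were cultured 16–30 h, then exposed to compounds with a small lithium addition for 30 min at 37C. IP1 was measured by TR-FRET competition; AC50 from Hill fits.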
ALOX12 inhib = inhibitors of human 12-lipoxygenase (ALOX12); P18054; purified 12-hLO, xylenol orange hydroperoxide absorbance; Potency, µM (doses to about 57.1 µM), for inactives: at the top dose activity change, negative = inhibition, most hits filed as inhibitors; actives 0.12% (n = 150,000); also: potency is read from the fitted curve at half-maximal effect; nearly all actives have a fitted effect of over 55% in size
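Hydroperoxide output read as Fe(III)-xylenol orange absorbance, 573-to-405 nm ratio, after 30 min reaction with 40 uM arachidonic acid. Enzyme: 150 nM purified human 12hLO, 15 min compound preincubation; 25 mM Hepes pH 7.0, room temperature.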
IMPase inh = cell-permeable inhibitors of inositol monophosphatase (IMPase); P97697; CHO-M1 cells, IP1 accumulation, HTRF TR-FRET ratio; 120,000 tested, under 10 active; inhibition (IP1 accumulation), % at 46.1 µM; active = well fitted curve in the direction sought with a large enough effect in the signal ratio, not every such curve was filed as active; inconclusive = small, poorly fitted or top-dose-only effect, or a change in a side signal; inactive = no such curve, though single readings can be large or run the other way; the % refers to the signal ratio;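 also: cells stimulated with carbachol in lithium chloride buffer; plate controls were DMSO basal wells for no effect and reference inhibitor wells for full effect; higher means more IMPase inhibition seen as more IP1 and lower FRET ratio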
Target sequence (P97697 whole entry, looked up): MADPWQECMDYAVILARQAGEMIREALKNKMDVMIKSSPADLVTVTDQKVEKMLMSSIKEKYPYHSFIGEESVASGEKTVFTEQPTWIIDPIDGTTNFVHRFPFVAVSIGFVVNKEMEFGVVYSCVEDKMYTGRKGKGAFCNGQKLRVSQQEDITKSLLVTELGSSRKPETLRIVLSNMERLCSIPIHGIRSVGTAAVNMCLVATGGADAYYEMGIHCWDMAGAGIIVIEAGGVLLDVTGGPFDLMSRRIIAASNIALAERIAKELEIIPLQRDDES
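Measured: the HTRF emission ratio (665/620 nm) plus the 620 nm donor channel, each fitted to the Hill equation to give AC50. Cells were CHO-M1 given compounds up to 46 uM and a 30 min carbachol stimulation at 37C.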
The depositor's hits bear a star; ? = inconclusive; / = no result shown; [ ] = dose if it differs, or a comment. Unless noted, calls follow the shape of the dose curve; as a rule, active = well fitted curve in the direction sought with a large enough effect; inconclusive = small, poorly fitted or top-dose-only effect, or another doubt; inactive = no such curve, though single readings can be large; an effect the other way counts as inactive or inconclusive. Unless noted, % is scaled to controls: 0 for no effect and ±100 for the full control effect.

SMILES	ALDH1A1 inh	PNC inhibitor	HPGD inh	IMPase Li cell	ALOX12 inhib	IMPase inh
S=c1[nH]nc(-c2ccccc2)o1	?	1	?	11µM*	1%	?
O=C(Nc1cccc(Oc2ccc3c(c2)C(=O)NC3=O)c1)c1ccco1	5%	-92*	20µM*	22%[38.3 µM]	-1%	3[1.84 µM]
CCCC(=O)NNC(=O)c1ccoc1C	10%	-18	-6%	-5%	1%	/
CCOC1=NC(C(=O)O)c2ccccc2/C(=C(/C)Cl)N1 (stereo not drawn)	4µM*	-8	-2%	-25%[38.3 µM]	0%	-13
CC(C)(C)c1ccc(-c2nc3cc(NC(=O)c4cccc(Br)c4)ccc3o2)cc1	/	/	/	/	/	-7
CC1CCCCN1S(=O)(=O)c1ccc(NC(=O)CSc2nnnn2C)cc1 (stereo not drawn)	22µM*	12	-30%	-9%[38.3 µM]	-2%	-3
CCn1c(SCC(=O)N2CCCCC2)nc2c(c1=O)SC(C)C2 (stereo not drawn)	22µM*	45	-19%	36%[38.3 µM]	7%	?
CCOC(=O)CN1C(=O)S/C(=C/c2ccc(OC)c([N+](=O)[O-])c2)C1=O	13µM*	-24	16µM*	4%	1%	/
Nc1nc(N)c2nn(-c3ccc(C(=O)O)cc3)nc2n1	?	/	?	5%	4%[11.4 µM]	/
O=C(Nc1ccccc1C(F)(F)F)Nc1cccc2ccccc12	-1%	-6	-23%	-5%[38.3 µM]	-1%	-1
COc1ccc(C(=O)c2sc(Nc3ccccc3)c(C(=O)Nc3ccc(OC)c(OC)c3)c2N)cc1	18µM*	36	-14%	6%[38.3 µM]	-9%	-3
O=C(/C=C/c1ccco1)NCCCN1CCN(CCCNC(=O)/C=C/c2ccco2)CC1	0%	60	-2%	16%	1%	/
COC(=O)/C=C/C(=O)N1CCN(c2cccc(Cl)c2)CC1	10µM*	?	-2%	-2%	11%	/
Cc1cccnc1Nc1ncnc(N)c1[N+](=O)[O-]	14%	/	/	-11%	/	/
COC(=O)c1ccc(C2CC(=O)Nc3cc(OC)c(OC)c(OC)c32)cc1 (stereo not drawn)	?	7	?	26%[38.3 µM]	3%	2
CC1=C(C(=O)NCc2ccccc2)C(c2cccs2)NC(=S)N1 (stereo not drawn)	?	/	/	1%	/	/
C=C(COC)C1=CCC(C(=O)OC)(C(=O)OC)[C@@H](C[N+](=O)[O-])c2ccccc21	-11%	/	-2%	18%	1%	/
CC(C)CCOC(=O)/C=C/c1ccccc1	-3%	/	-1%	-1%	2%	/
CCOC(=O)CNC(=O)CSc1nc(-c2ccc(C)cc2)ns1	?	/	/	8%	/	/
CCOc1cc(NS(=O)(=O)c2ccccc2)c(OCC)cc1NC(=O)c1ccco1	7.9µM*	41	-12%	28%[38.3 µM]	-6%	-2
N#CC(CC(=O)O)=C(c1ccccc1)c1ccccc1	4%[13.5 µM]	/	-25%	2%	4%[11.4 µM]	/
COc1ccc(Cl)cc1N1C(=N)SCC1=O	-1%	/	/	-5%	/	/
CCSC1=C(C#N)C2(CCCCC2)C2=C(CC(C)(C)CC2=O)N1	?	/	/	9%	/	/
CC(C)Cc1c2c([nH]c(=S)c1C#N)CCCC2	-8%	?	22µM*	?	1%	/
COc1ccc(Cn2nnnc2C(c2cc3ccc(OC)cc3[nH]c2=O)N2CCC(C)CC2)cc1 (stereo not drawn)	0.89µM*	26	-8%	15%[38.3 µM]	-1%	0
SMILES	ALDH1A1 inh	PNC inhibitor	HPGD inh	IMPase Li cell	ALOX12 inhib	IMPase inh
O=C(NCc1cccs1)c1ccccc1C(=O)NCc1cccs1	4%	31	-4%	6%[38.3 µM]	1%	-14
CCc1ccc(N(C(=O)c2csnn2)C(C(=O)NC(C)(C)C)c2cccnc2)cc1 (stereo not drawn)	13µM*	/	/	11%	/	/
COc1cc2c(cc1OC)C(c1ccc(N(C)C)cc1)CC(=O)N2 (stereo not drawn)	8.9µM*	30	-13%	11%[38.3 µM]	-1%	9
O=C(O)CN(CC(=O)O)c1ccccc1	24%[13.5 µM]	/	-5%	-4%	-1%[11.4 µM]	/
Cn1ncc(Cl)c1C(=O)Nc1cccc(Cl)c1	7.9µM*	-3	13µM*	-3%	-19%	0
Cc1cc(NS(=O)(=O)c2ccc(NC(=S)NC(=O)c3ccc(C(C)(C)C)cc3)cc2)no1	13µM*	32	18µM*	13%	-1%	/
O=C1N/C(=C/c2cccn2-c2ccc(F)cc2)C(=O)N1Cc1ccccc1F	?	-4	-2%	-4%	0%	/
Cc1ccc(-n2c(CCC(=O)O)ccc2-c2cccs2)cc1Cl	/	/	/	/	/	2
CC(=O)c1ccc(Nc2ccc(-c3ccccc3C)nn2)cc1	7.1µM*	/	/	11%	/	/
Cc1cc(NS(=O)(=O)c2ccc(NC(=S)NC(=O)c3ccc(Cl)cc3Cl)cc2)no1	0%	0	25µM*	-3%[38.3 µM]	?	1
COc1nc(NC23CC4CC(CC(C4)C2)C3)nc(OC)n1	25µM*	-7	-10%	-3%[38.3 µM]	-4%	3
Cc1ccc(COC(=O)c2[nH]c3c(c2C)C(=O)CC(c2ccc(N(C)C)cc2)C3)cc1 (stereo not drawn)	/	/	/	/	/	3
Cc1ccc(C)c(Nc2ncnc(N)c2[N+](=O)[O-])c1	3%	-124*	-29%	-3%	1%	/
Cc1ccccc1Nc1cc(=O)oc2ccccc12	14µM*	-23	-20%	46%[38.3 µM]	-6%	3
COCCCN1CN(S(=O)(=O)c2ccc(Cl)cc2)c2nc3ccccc3nc21	?	-23	-10%	-4%[38.3 µM]	-14%	?
Cc1[nH][nH]c(=O)c1[C@@H](c1ccccc1[N+](=O)[O-])C(C#N)C#N	25µM*	/	/	/	/	/
Cc1cc(/C=C2/NC(=O)N(c3ccccc3)C2=O)c(C)n1C(C)C	?	-19	-7%	2%	-8%	/
COc1ccc(S(=O)(=O)N2c3cc(Cl)ccc3Oc3nc4ccccc4nc32)cc1	-15%	-100*	-8%	16%	1%	-10
